Rows were chosen to be rich in hits. Some 2.3% of all compounds tested hit in one or more screens of this group.
CHT block: human CHT choline transport inhibition. Q9GZV3. CHT-expressing cells, membrane potential dye, choline response; stronger effect = lower value. B-score at 10 µM. 310,000 compounds, 0.86% hits. AID 488975;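 active = B-score over 3 SD under the library average, and starting fluorescence ratio not unusually high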;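 also: choline stimulus applied at its EC90 after an EC20 pre-addition; B-score computed on integrated fluorescence ratio after choline addition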
TMEM16A inh: blocks the mouse calcium-activated chloride channel TMEM16A; normalized B-score (activity score, 25-100; higher = stronger inhibition) at 10 µM; HEK293 TMEM16A/YFP iodide influx fluorescence, ionomycin; 310,000 compounds, 1.2% hits; Q8BHY3;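 active = ratio plate-corrected score three or more library SD toward inhibition, starting fluorescence score within five deviations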;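 also: score derived from kinetic fluorescence span divided by baseline fluorescence per well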
CHT PAM: human CHT allosteric activation; Q9GZV3; CHT-expressing cells, membrane potential dye, choline EC20; stronger effect = higher value; LV-AA mutant CHT in HEK293 cells; B-score at 10 µM; 310,000 compounds, 0.49% hits; AID 488977;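 active = initial fluorescence not abnormally high and integrated response B-score, plate-corrected, over 3 SD above library mean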
TMEM16A act: mouse TMEM16A channel activation, primary screen; Q8BHY3; HEK293 TMEM16A/YFP-H148Q/I152L, iodide quench fluorescence; stronger effect = lower value; B-score at 10 µM; 340,000 compounds, 0.3% hits; AID 623877;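 active = fluorescence-ratio B-score plate-corrected deviation score at least 3 library SD below zero, with starting fluorescence score within 5 deviations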;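 also: channel opened by trigger with iodide after compound preincubation; score built on the fluorescence ratio of max minus min over baseline; more negative score means more quench and so TMEM16A activation or potentiation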
TMEM16A reconf: TMEM16A (mouse) chloride channel inhibition, re-confirmation; shares compounds with TMEM16A inh; HEK293 TMEM16A/YFP-H148Q, iodide quench fluorescence; ionomycin added to raise cell calcium; 2,300 compounds, 39% hits; inhibition, % at 10 µM;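 active = mean duplicate percent inhibition, scaled so buffer wells are 0 and the reference blocker 100, over three buffer SD above buffer mean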
TMEM16A Ca cntr: alters calcium mobilization in TMEM16A HEK293 cells, counter-screen | shares compounds with TMEM16A inh | 2,300 compounds, 2% hits | AID 652231 | calcium response (% of ionomycin), % at 10 µM | TMEM16A/YFP HEK293, Fluo4 calcium mobilization;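 active = duplicate-averaged calcium signal over 20% of the ionomycin maximum, relative to buffer baseline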;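 also: each well's signal is peak minus trough fluorescence divided by its pre-addition baseline; 0% = buffer wells and 100% = ionomycin wells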
Parental YFP cnt: acts in parental YFP-HEK293 cells lacking TMEM16A, counter-screen; 2,300 tested, under 10 active; shares compounds with TMEM16A inh; YFP ratio F(max-min)/F0 at 10 µM; iodide YFP quench, ionomycin;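 active = yellow fluorescent protein signal ratio exceeding the buffer control mean by over 5 SD of those controls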;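 also: ratio is mean of duplicate wells from kinetic YFP trace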
ClC-1 rat inh: rat ClC-1 inhibition, TMEM16A specificity screen. 2,300 tested, under 10 active. AID 652236. CHO ClC-1-YFP, iodide influx fluorescence quench; iodide control reads 0, buffer control 100. shares compounds with TMEM16A inh. ratio percent, % at 10 µM;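 active = duplicate-mean ratio percent above the mean of iodide-only control wells, which defines zero, plus 5 of their SD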;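 also: higher percent means stronger block of ClC-1 iodide influx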
* = called active by the depositor; i = inactive; . = no result shown.

SMILES	CHT block	TMEM16A inh	CHT PAM	TMEM16A act	TMEM16A reconf	TMEM16A Ca cntr	Parental YFP cnt	ClC-1 rat inh
O=C(Nc1ccccc1O)c1cccc(S(=O)(=O)Nc2ccccc2O)c1	i	i	i	i	.	.	.	.
CCNC(=O)CC1C(=O)N(c2ccc(F)cc2)C(=O)N1Cc1ccccn1 (stereo not given)	i	100*	i	i	i	i	-1	-8
Oc1c(C=Nc2ccc(Cl)cn2)sc2ccccc12	i	i	i	i	.	.	.	.
O=C(c1ccc(CN2CCc3ccccc3C2)cc1)N1CCCCC1	i	i	i	i	.	.	.	.
O=C(Nc1nc(-c2ccc(F)cc2)cs1)C1CCN(C(=O)c2ccc(F)cc2)CC1	i	25*	i	i	18%*	i	-1.1	-16
Cc1ccc(S(=O)(=O)N2CCN(C(=O)CCC(=O)NCc3cccc(C(F)(F)F)c3)CC2)cc1	i	25*	i	i	i	i	-1.2	-20
Cc1ccccc1COC(=O)c1cc([N+](=O)[O-])ccc1N1CCOCC1	i	i	i	i	.	.	.	.
Cc1ccc(S(=O)(=O)N(Cc2ccccc2)Cc2ccco2)cc1	i	100*	i	i	28%*	i	-1	-8
O=C(CCN1C(=O)/C(=C/c2ccccc2)SC1=S)NCCCN1CCOCC1	i	i	i	i	.	.	.	.
CCCCOC(=O)C1=C(C)Nc2ncnn2C1c1ccc(OCC)c(OC)c1 (stereo not given)	i	25*	i	i	i	i	-1.1	0
O=C(O)c1sccc1Oc1ccc(NS(=O)(=O)c2cccc(F)c2)cc1	i	i	i	i	.	.	.	.
COc1ccccc1N1CCN(C(=O)c2sc3nc(-c4ccc(F)cc4)cn3c2C)CC1	i	25*	i	i	i	i	-0.92	-7
O=c1cc(-c2ccc(O)cc2)oc2ccccc12	i	i	i	i	.	.	.	.
CCOC(=O)c1c(NS(=O)(=O)c2ccc(Br)cc2)sc2c1CCC2	i	100*	i	i	70%*	i	-0.9	-6
COC(=O)c1ccc(COc2cccc3c2CCN(Cc2cccc(C)c2)C3=O)o1	i	25*	i	i	19%*	i	-1.2	-4
CCCC/C(O)=C1\C(=O)CC(C)(C)CC1=Nc1ccccc1OC	i	25*	i	i	i	i	-1.1	-4
C[C@H](O)C(=O)C1=Nc2c(nc(N)[nH]c2=O)NC1	i	i	i	i	37%*	89%*	-0.53	-2
CCN(CC)S(=O)(=O)c1cccc(C(=O)OCC(=O)c2ccc3c(c2)NC(=O)CO3)c1	i	25*	i	i	i	i	-1.1	-2
COc1ccc(NC(=O)c2cc(-c3cc(C)cc(C)c3O)n[nH]2)cc1Cl	i	100*	i	i	i	i	-1.1	1
CCOc1ccc(NC(=O)COC(=O)CCS(=O)(=O)c2ccc(C)cc2)cc1	i	i	i	i	.	.	.	.
CCN1CCN(CCCNC(=O)CS(=O)(=O)Cc2nc(-c3cccc(OC)c3)oc2C)CC1	i	i	i	i	.	.	.	.
O=C(NCCC1=CCCCC1)c1ccc(Cl)c(S(=O)(=O)Nc2ccccc2)c1	i	100*	i	i	i	i	-1	-13
CCN(CC)S(=O)(=O)c1cccc(NC(=O)CNc2cccc(S(=O)(=O)N3CCCC3)c2)c1	i	25*	i	i	i	i	-1	-16
O=C(CCc1ccc(O)cc1)c1c(O)cc(O)cc1O	i	25*	i	i	18%*	i	-1	-17
CN(C)c1ccc(-c2noc(C3CCN(S(=O)(=O)c4cccc(Cl)c4)CC3)n2)cc1	i	i	i	i	.	.	.	.
SMILES	CHT block	TMEM16A inh	CHT PAM	TMEM16A act	TMEM16A reconf	TMEM16A Ca cntr	Parental YFP cnt	ClC-1 rat inh
CCc1cc(-c2[nH]ncc2-c2ccc3c(c2)OCO3)c(O)cc1O	i	100*	i	i	52%*	i	-1.3	-10
CC1CCN(C(=O)C(NS(=O)(=O)c2cccc3nsnc23)c2ccccc2)CC1 (stereo not given)	i	i	i	i	i	i	-1.4	-18
COc1ccc(CCn2c(C)cc(C(=O)CN3C(=O)C(=O)N(C4CCCC4)C3=O)c2C)cc1OC	.	.	.	i	.	.	.	.
O=C(c1cc(COc2ccc3ncccc3c2)on1)N1CCCC1	i	25*	i	i	26%*	i	-1.1	-26
Cc1ccc(C(=O)N2CCCC(C(=O)c3ccc(Oc4ccccc4)cc3)C2)cn1 (stereo not given)	i	100*	i	i	29%*	i	-0.89	-10
CCN1CCN(CCCNC(=O)c2ccc(/C=C3/Sc4ccccc4N(Cc4ccccc4F)C3=O)cc2)CC1	i	i	i	i	25%*	i	-1.3	-6
CCCCC1CC(=O)NC1(C(=O)OCC)C(=O)OCC (stereo not given)	.	.	.	i	.	.	.	.
CC1(C(=O)Nc2ccc(S(=O)(=O)Nc3ncccn3)cc2)CCCC1	.	.	.	i	.	.	.	.
O=C1/C(=C/c2ccc(O)c(O)c2)Oc2cc(O)ccc21	i	i	i	i	20%*	34%*	-1.5	-62
Cc1c(Cc2ccc3c(c2)OCO3)sc(NC(=O)c2ccccc2)c1C(N)=O	i	i	i	i	i	i	-1.1	0
Cc1ccc2nc(N3C(=O)C(O)=C(C(=O)c4ccco4)C3c3ccc(C)o3)sc2c1 (stereo not given)	i	i	i	i	.	.	.	.
c1ccc(-c2csc(N3CCN(c4ccccn4)CC3)n2)cc1	i	25*	i	i	i	i	-1.1	-8
Cc1cc(C(=O)CSc2nc3ccccc3[nH]2)c(C)n1CC1CCCO1 (stereo not given)	i	25*	i	i	i	i	-1.2	-30
CCCCN1C(=O)C(=O)N(CC(=O)c2ccc3c(c2)OCO3)C1=O	i	i	i	i	.	.	.	.
CC(C)(C)NC1=CC(=O)OC12CCCCC2	i	i	i	i	i	i	-0.9	0
Cc1cc(C(=O)CSc2nc3ccccc3o2)c(C)n1CC1CCCO1 (stereo not given)	i	100*	i	i	i	i	-1.1	-24
O=c1c2c([nH]c3ccccc13)CCCCCC2	i	25*	i	i	i	i	-1.1	-14
Cc1nc(N)nc(N)c1-c1ccc([N+](=O)[O-])cc1	.	.	.	i	.	.	.	.

High-throughput results deposited in PubChem BioAssay by Johns Hopkins Ion Channel Center.
